Screens (PubChem)
Compounds with a hit are over-represented: about 2.3% of the library has one in this group of screens.
PLC-gamma1 inh – PLC-gamma1 enzyme inhibitors, primary screen, biochemical, fluorescence, purified enzyme; 1-phosphatidylinositol 4,5-bisphosphate phosphodiesterase gamma-1 (Homo sapiens), P19174; fluorogenic substrate; inhibition, % at 12.2 µM; 370,000 tested, 0.84% active; in the data active = inhibition above about 9.5%
PLC-beta3 inh – human PLC-beta3 inhibitors, primary screen, biochemical, fluorescence | 1-phosphatidylinositol 4,5-bisphosphate phosphodiesterase beta-3 (Homo sapiens), Q01970 | Purified PLC-beta3, fluorogenic substrate | inhibition, % at 12.2 µM | 370,000 tested, 0.18% active; in the data active = inhibition above about 11%;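 note: 0% = median of compound wells on plate and 100% = full blocker control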
UHRF1 MBD2 ctr – UHRF1 methylated DNA binding inhibitors, primary screen, counter-screen for MBD2 inhibitor project, biochemical, TR-FRET, human UHRF1, single concentration; inhibition, % at 4.4 µM; E3 ubiquitin-protein ligase UHRF1 (Homo sapiens), Q96T88; 370,000 tested, 0.75% active; AID 687016, 2013; UHRF1 binding to methylated oligo; in the data active = inhibition above about 21%;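 note: UHRF1 SRA domain binding a hemimethylated CpG hairpin DNA probe; 0% = median of test compound wells and 100% = reference inhibitor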
LEDGF integ inh – blockers of LEDGF/p75-dependent integrase strand transfer – biochemical, TR-FRET, high throughput, primary screen | 370,000 tested, 0.64% active | inhibition, % at 3.7 µM | TR-FRET IN-LEDGF/p75 DNA integration, Eu/Cy5 | HIV-1 integrase (with human LEDGF/p75);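 active = inhibition above the screen-wide mean plus 3 SD, cut at about 13% in these data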;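 note: signal is the Cy5 over europium emission ratio at 671 and 618 nm; 0% = plate median of compound wells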
MBD2 DNA inh – inhibitors of MBD2 binding to methylated DNA, primary screen, biochemical, TR-FRET, DNA-binding domain, human | MBD2 binding to methylated oligonucleotide | inhibition, % at 4.4 µM | 370,000 tested, 0.31% active | Methyl-CpG-binding domain protein 2 (Homo sapiens), Q9UBB5; in the data active = inhibition above about 13%
An asterisk follows results filed as active; i = inactive.

SMILES	PLC-gamma1 inh	PLC-beta3 inh	UHRF1 MBD2 ctr	LEDGF integ inh	MBD2 DNA inh
CC1(C)NC(=O)N(CCOCCOc2ccccc2-c2ccccc2)C1=O	-2	2	28*	-1	1
CC(C)CN1CCN(Cc2cn(C)c3ccccc23)CC1CCO (configuration not stated)	-5	-5	26*	-1	0
CN(C)c1cccc(CNC(=O)c2ccc3nc([C@H]4C[C@H](O)[C@@H](CO)O4)[nH]c3c2)c1	6	0	3	-6	4
CN1CCN(S(=O)(=O)c2cc(C(F)(F)F)ccc2Cl)CC1	1	1	31*	-2	1
c1ccc(CCNc2nc3ccccc3s2)cc1	2	1	21*	0	5
O=C(Nc1ccc(Cl)cc1)O[C@@H]1CC[C@@]23CCCN2C(=O)CCC[C@H]3C1	1	-3	-3	-1	3
COC(=O)[C@@]12CCCCC3=C1N(CCC3)C(=O)[C@H]2CC(=O)NCCCCc1ccccc1	-2	0	-1	0	3
O=C1OC(c2cccs2)=N/C1=C\c1ccc(-c2ccccc2Cl)o1	-22	-56	-1	5	-4
COc1ccc(C(C)=O)c2c1OCCO2	-17	-18	54*	-1	0
CC(NC(=O)C1CCN(CCOc2ccc(Cl)cc2)CC1)c1cccc2ccccc12 (configuration not stated)	2	4	25*	-4	0
O=C(c1cc2nc(C3CC3)cc(C(F)F)n2n1)N1CCOCC1	-14	-22	21*	4	3
O=S1(=O)c2ccc(N3CCCC3)cc2Oc2ccccc2CN1Cc1cn(Cc2cccc(C(F)(F)F)c2)nn1	6	1	1	4	-3
O=S(=O)(c1ccccc1Br)N(Cc1cn(Cc2ccccc2)nn1)C1CC1	0	-1	0	-1	5
Cc1ccc(C(=O)C2CCN(CC(=O)N3CC(C)CC(C)C3)CC2)cc1 (configuration not stated)	-8	-6	-1	-2	-2
O=C(NCc1ccc(Cl)cc1)O[C@H]1CC[C@@]23CCCN2C(=O)CCC[C@H]3C1	1	1	2	-2	-4
COCCNc1oc(/C=C/c2cccs2)nc1S(=O)(=O)c1ccccc1	-137	-183	53*	-4	1
COC(=O)c1ccc2nc(-c3ccc(OC)c(OC)c3)c(Cc3ccccc3OC)n2c1	-149	-187	23*	-4	8
Cc1ccc(S(=O)(=O)N2CCC(=O)N(CCOCc3cccc(C)c3)CC2)cc1	7	0	6	-1	0
CC1=C2NC(N)=[N+](Cc3ccc4c(c3)OCO4)CC2n2c(=O)n(-c3ccccc3)c(=O)n2C1 (configuration not stated)	-2	0	1	-1	-4
Cc1ccc(-c2cc(C(=O)NN=Cc3ccc(F)cc3)[nH]n2)cc1C	2	0	0	-4	3
[O-]/C(=C(\C(=S)Nc1cccc2ccccc12)[n+]1ccccc1)c1ccc(OC(F)F)cc1	-11	-15	29*	-3	1
CCCc1cc2c(OC(=O)CC)c(-c3ccc(C(=O)OCC)o3)c(=O)oc2cc1OC	i	i	24*	3	10
CC(C)CN1C(=O)[C@]2(CC(=O)N(C)C2c2ccccc2)c2cc(-n3cc(CCc4ccccc4)nn3)ccc21 (some centres not stated)	0	2	0	-2	-3
CCCCNC(=O)C[C@H]1C[C@@]2(C(=O)OC)C(=C[C@H](C3CCCC3)O[C@@H]2C)N(Cc2ccco2)C1=O	-2	6	-1	5	-8
O=C1CC(c2ccc3c(c2)OCO3)C2=C(CCCC2=O)N1 (configuration not stated)	10*	3	3	2	0
SMILES	PLC-gamma1 inh	PLC-beta3 inh	UHRF1 MBD2 ctr	LEDGF integ inh	MBD2 DNA inh
Cc1ccc(-n2c(SCC(=O)Nc3cccc4ccccc34)nnc2-c2cnccn2)cc1	-1	2	-2	-3	-1
COC(=O)[C@@H]1CCCN1Cc1nc(Cc2ccc(OC)c(OC)c2)no1	2	-4	33*	1	-2
CCCc1ccc(C2C3=C(CC(C)(C)CC3=O)NC3=C2C(=O)c2ccccc23)cc1 (configuration not stated)	10*	6	1	5	-4
CCCn1nnc(NC(=O)Cc2ccc(Cl)cc2)n1	0	-1	-1	-3	0
Cc1ccccc1N(CC(=O)N1CCN(Cc2ccccc2)CC1)S(C)(=O)=O	2	-1	21*	0	7
S=c1[nH]nc(-c2ccco2)n1/N=C/c1ccccc1Cl	0	-2	1	-4	0
Cc1cccc(OCCOC(=O)c2ccc(F)c(S(=O)(=O)N3CCOCC3)c2)c1	0	-12	41*	-5	6
COc1cc(CCCN2CCNC[C@@H]2Cc2ccccc2)cc(OC)c1OC	-1	2	-2	0	0
O=C(Oc1ccc(C(=S)N2CCOCC2)cc1)c1ccc(Br)cc1	0	-1	0	0	0
CC(=O)c1cccc(NC(=O)CN(C2CCCCC2)S(C)(=O)=O)c1	7	6	1	-1	0
Cc1c(N=C2SC(CC(=O)Nc3ccccc3)C(=O)N2CCN2CCOCC2)c(=O)n(-c2ccccc2)n1C (configuration not stated)	1	0	28*	1	3
O=C(c1ccc(F)cc1Cl)N1CCC(Oc2cccnc2)CC1	3	0	-3	6	1
O=C(CCn1nnc(-c2cccs2)n1)NCc1cccs1	1	0	0	-2	2
O=C(Cc1ccccc1)N/N=C/c1cc(Br)cc(Cl)c1O	-44	-56	58*	-6	1
CC(=O)c1ccc(-n2c(-c3cc(-c4ccco4)[nH]n3)n[nH]c2=S)cc1	1	0	0	4	-3
O=C(Nc1ccc(Cl)cc1)Nc1ccc(Cl)c(Cl)c1	-1	0	-1	0	5
